# PPC-1+TRAIL kill: kills PPC-1 cancer cells in the presence of TRAIL; cell killing (% activity), % at 4 µM or 5 µM; hit rate 0.41% among 220,000; PPC-1 cells + TRAIL, ATPLite viability luminescence; AID 1443;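 active means cell killing above 50% in the first pass at 4 µM, then a duplicate retest at 5 µM averaging 50% or more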
# SENP8 block-1: SENP8 protease inhibition; inhibition, % at 10 µM; hit rate 1.2% among 330,000; purified SENP8, Z-RLRGG-aminoluciferin cleavage, luminescence; Q96LD8; in the data active means inhibition above about 50%
# Target sequence (Q96LD8 whole entry, looked up): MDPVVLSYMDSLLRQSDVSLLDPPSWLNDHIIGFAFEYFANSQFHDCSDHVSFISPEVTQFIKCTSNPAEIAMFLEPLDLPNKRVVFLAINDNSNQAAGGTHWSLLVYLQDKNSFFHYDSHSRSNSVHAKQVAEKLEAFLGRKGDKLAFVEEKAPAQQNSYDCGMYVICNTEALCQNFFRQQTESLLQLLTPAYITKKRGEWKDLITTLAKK
# TRAIL sens C8: caspase-8 TRAIL sensitization | NB7+C8 cells + TRAIL, ATPlite viability luminescence | inhibition (viability loss, TRAIL sensitization), % at 10 µM | hit rate 1% among 360,000 | AID 624354;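 active means compounds causing at least 50% loss of cell viability in the single-dose screen, relative to plate controls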
# SENP7 inh: SENP7 protease inhibition; inhibition, % at 5 µM; hit rate 1.5% among 330,000; Q9BQF6; recombinant SENP7, Z-RLRGG-aminoluciferin luminescence, 40 min; AID 434973;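 active means inhibition above about 50% at the single test dose, limit read from the data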
# SENP8 block-2: blocks human SENP8 cleavage of Nedd8 substrate; Q96LD8; inhibition, % at 20 µM; hit rate 0.64% among 360,000; AID 602440; recombinant SENP8, Nedd8 substrate fluorescence; in the data active means inhibition mostly above about 40%, no sharp cut-off; inactive means mostly below about 27%
# SENP6 block: SENP6 protease inhibition. Q9GZR1. Recombinant SENP6 catalytic domain, aminoluciferin luminescence. inhibition, % at 10 µM. hit rate 1.8% among 330,000;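 active means inhibition above about 50% at the single tested dose, limit read from the data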
# SENP8 conf: human SENP8 inhibition, confirmed; shares compounds with SENP7 inh; Recombinant SENP8, Z-RLRGG-aminoluciferin luminescence, 60 min; inhibition, % at 12.5 µM; hit rate 40% among 6,200;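 active means mean inhibition across replicates above about 50%, limit read from the data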
# SENP6 conf: human SENP6 inhibition, confirmed; shares compounds with SENP7 inh; recombinant SENP6, Z-RLRGG-aminoluciferin luminescence; inhibition, % at 12.5 µM; hit rate 58% among 6,200
# SENP7 confirm: confirmation of human SENP7 protease inhibitors | shares compounds with SENP7 inh | recombinant SENP7, Z-RLRGG-aminoluciferin luminescence, 40 min | inhibition, % at 12.5 µM | hit rate 69% among 6,200
# Casp3 select: caspase-3 inhibition (SENP selectivity assay); inhibition, % at 12.5 µM; shares compounds with SENP7 inh; purified caspase-3, Z-DEVD-aminoluciferin luminescence, 60 min; hit rate 60% among 6,200;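 active means mean inhibition above about 50%, limit read from the data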
# Target sequence (P42574 28-227 limits assumed): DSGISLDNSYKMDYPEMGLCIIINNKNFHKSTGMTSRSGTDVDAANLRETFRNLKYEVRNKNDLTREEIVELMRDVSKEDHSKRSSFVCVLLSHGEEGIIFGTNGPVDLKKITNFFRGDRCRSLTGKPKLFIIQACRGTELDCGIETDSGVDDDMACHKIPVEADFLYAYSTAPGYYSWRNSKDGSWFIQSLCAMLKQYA
# Luc interf: counter-screen for SENP inhibitors: luminescence interference; Pre-incubated SENP8/Z-RLRGG-aminoluciferin, luciferase luminescence interference; shares compounds with SENP7 inh; inhibition, % at 12.5 µM; hit rate 39% among 6,200;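 active means mean inhibition above about 50% when retested at one dose, limit read from the data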
# A number is an active result; – = inactive; · = no result shown. Compounds with a hit are over-represented: about 3% of the library has one in this group of screens.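 How the source made its calls, unless noted: active means mean inhibition above about 50% in the one-dose retest (limit read from the data); inactive means the rest.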
SMILES,PPC-1+TRAIL kill,SENP8 block-1,TRAIL sens C8,SENP7 inh,SENP8 block-2,SENP6 block,SENP8 conf,SENP6 conf,SENP7 confirm,Casp3 select,Luc interf
COC(=O)/N=C(/Cc1ccc(OC)cc1)c1ccc(OC)cc1,·,92.1,–,94.1,–,95.7,97.0,97.3,102.2,96.4,89.9
Cc1ccc(C(=O)Nc2ccc3c(c2)OCCO3)c(Cl)c1,·,78,83,85,–,89,81,79,94,87,82
C=CCNC(=O)c1ccsc1N,·,·,–,·,–,·,·,·,·,·,·
O=C(Nc1cccc([N+](=O)[O-])c1)c1[nH]ncc1Cl,–,74,–,81,–,81,67,61,91,77,54
Cc1ccc(NC(=O)c2cc(-c3ccc(C)c(C)c3O)n[nH]2)cc1C,·,–,–,–,–,–,·,·,·,·,·
CCOc1ccc(OCCn2nnc3ccccc3c2=O)cc1,–,57.7,–,67.2,–,68.6,–,59.5,88.9,80.7,50.1
Cc1csc(NC(=O)CSCC(=O)O)c1-c1nc2ccccc2s1,–,–,–,–,–,–,·,·,·,·,·
COc1ccc([C@H]2Cc3cc(O)cc(O)c3C(=O)O2)cc1O,·,88,–,90,–,95,89,88,98,90,91
O=S(=O)(NCc1ccc(F)cc1)c1ccc(Br)cc1Br,·,–,–,–,–,–,·,·,·,·,·
CCCn1c(/N=C/c2c[nH]c3ccccc23)nc2ccccc21,–,–,–,–,–,–,·,·,·,·,·
C=CCn1cc(C(=O)N2CCN(C)CC2)c(=O)c2cc(S(=O)(=O)N(CC)CC)ccc21,·,–,–,–,–,–,·,·,·,·,·
CN(CC(=O)Nc1ccc(Cl)cc1)C(=O)CNC(=O)c1cccs1,·,–,–,–,–,–,·,·,·,·,·
COc1ccc(Br)cc1CNc1ccc2[nH]c(=O)[nH]c2c1,–,–,–,–,–,–,·,·,·,·,·
C=CCn1c(SCc2nc(N)nc(N3CCCCC3)n2)nnc1-c1ccco1,–,–,–,61.0,–,–,–,–,–,–,–
COC(=O)/C=c1\sc2ncnn2c1=O,–,–,–,–,–,84.9,–,–,–,–,–
CSc1ncccc1C(=O)OCC(=O)c1ccccc1,–,–,–,–,–,53,–,–,70,56,–
COc1ccc(-c2nc(N)nc(C)c2-c2ccc(Cl)cc2)c(O)c1,·,–,–,–,–,–,·,·,·,·,·
CC(=O)c1ccc(N=Nc2c(C)[nH][nH]c2=O)cc1,·,–,–,79.0,55.5,55.1,55.6,57.1,76.5,88.2,–
CCN(CC1CCCO1)C(=O)CCc1nnc(CCc2ccc(OC)cc2)o1 (stereo not drawn),·,–,–,–,–,–,·,·,·,·,·
COc1cccc(C(=O)NC(=S)Nc2ccc(N(C)C)cc2)c1,–,–,–,–,–,57,–,57,78,–,–
CCc1ccc2oc(-c3cccc(NC(=O)c4cccnc4)c3)nc2c1,–,–,–,–,–,61,–,–,–,–,–
CSc1ncccc1C(=O)OCC(=O)c1cc(C)n(CC2CCCO2)c1C (stereo not drawn),–,83,48,78,–,88,92,92,99,93,–
Cc1ccc(C(=O)Cc2ccccc2)cc1,·,·,–,·,–,·,·,·,·,·,·
CC(C)OCCCNC(=O)CCCC(=O)Nc1ccc(OCCc2ccccc2)cc1,·,–,–,–,–,–,·,·,·,·,·
NC(=O)c1ccsc1NC(=O)COC(=O)Cc1ccccc1[N+](=O)[O-],·,·,–,·,–,·,·,·,·,·,·
